Among the test systems are SR leukemia; RPMI-8226 leukemia; OVCAR-8 ovarian; OVCAR-5 ovarian; OVCAR-4 ovarian; SK-OV-3 ovarian; IGROV1 ovarian; OVCAR-3 ovarian; HS 578T breast; NCI/ADR-RES ovarian; T-47D breast; BT-549 breast; MDA-MB-435 melanoma; SW-620 colon; MCF7 breast; HCT-116 colon; HCC-2998 colon; KM12 colon; MDA-MB-468 breast.
Holding throughout (assay): NCI-60 one-dose screen, 48 h (100 = growth as untreated, 0 = no growth, -100 = all killed)
Settings in all cases: 10 µM unless noted

About 83,000 compounds went through this panel and 20% of them were active in at least one assay; those are over-represented in the sample as a whole.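 The test compound was applied at a single concentration to cells in 96-well plates for 48 hours, and percent growth was recorded.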 A number with no mark means an inactive call. Active and inactive are the calls of the source. Rule for the calls: active = growth percent below 10; inactive = the rest.

On to `CCCCC[C@@H]1C/C=C(\C)[C@@H](O)C(C)(C)C(=O)[C@@H](C)/C=C(\C)[C@@H]2C[C@H](O)C[C@](O)(CC(=O)O1)O2`, for which the growth in the experiment with SR leukemia was 17.1%; with RPMI-8226 leukemia, 8.23% (active); with OVCAR-8 ovarian, 42.3%; with OVCAR-5 ovarian, 78%; in the experiment on OVCAR-4 ovarian, 27.7%; in the experiment with SK-OV-3 ovarian, 78.6%. The growth with IGROV1 ovarian is 58.5%; with OVCAR-3 ovarian it was 35.6%; with HS 578T breast it was 47.7%; in the experiment with NCI/ADR-RES ovarian it was 19.7%; in the experiment on T-47D breast, 13.5%; in the experiment with BT-549 breast, 18.8%. In addition, the growth in the experiment with MDA-MB-435 melanoma was 24%; with SW-620 colon it was 47.3%; in the experiment on MCF7 breast it was 7.53% (active); in the experiment with HCT-116 colon it was 43%; with HCC-2998 colon, 57.1%; in the experiment on KM12 colon, 44.6%. Also, the growth in the experiment on MDA-MB-468 breast is -21.2% (active).

For `CC(=O)c1ccc2c(N)c(C(=O)Nc3ccc(C(F)(F)F)cc3)sc2n1`, the growth in the experiment with SR leukemia is 39.3%; in the experiment on RPMI-8226 leukemia, 37.3%; in the experiment with OVCAR-8 ovarian, 61.1%; with OVCAR-5 ovarian, 92.8%; in the experiment on OVCAR-4 ovarian, 35.6%; in the experiment with SK-OV-3 ovarian, 89.1%. Moreover, the growth was 93.5% in the experiment on IGROV1 ovarian; 94.4% in the experiment on OVCAR-3 ovarian; 84.2% in the experiment with HS 578T breast; 34.8% in the experiment on NCI/ADR-RES ovarian; 18.1% with T-47D breast; 43.4% with BT-549 breast. Further, the growth with MDA-MB-435 melanoma is 48.1%; with SW-620 colon, 80.1%; in the experiment with MCF7 breast, 27.8%; in the experiment on HCT-116 colon, 31%; in the experiment on HCC-2998 colon, 83.6%; in the experiment on KM12 colon it was 56.7%. Besides, in the experiment with MDA-MB-468 breast, the growth was 10.6%.

Regarding `C=CCn1c(O)c(N=Nc2nc(-c3cc4ccccc4oc3=O)cs2)c2ccccc21`, the growth in the experiment on SR leukemia is 16.2%; with RPMI-8226 leukemia it was 106%; with OVCAR-8 ovarian it was 80.9%; in the experiment on OVCAR-5 ovarian, 18.6%; in the experiment with OVCAR-4 ovarian it was 80.9%; in the experiment with SK-OV-3 ovarian it was 112%. Also, the growth in the experiment with IGROV1 ovarian was 23.9%; with OVCAR-3 ovarian it was 49.3%; with HS 578T breast it was 27.5%; in the experiment on NCI/ADR-RES ovarian it was 91.6%; in the experiment on T-47D breast it was 88.8%; in the experiment on BT-549 breast, 67.3%. Moreover, the growth in the experiment with MDA-MB-435 melanoma is 98.5%; in the experiment on SW-620 colon it was 101%; with MCF7 breast it was 33.4%; in the experiment with HCT-116 colon it was 39.3%; in the experiment on HCC-2998 colon, 78.4%; in the experiment on KM12 colon it was 79.4%. Besides, the growth in the experiment on MDA-MB-468 breast is 70.3%.

In the case of `CN(C(=O)CN1C(=O)/C(=C/c2ccco2)SC1=S)C1CCS(=O)(=O)C1` (configuration not stated), the growth was 84.8% in the experiment on SR leukemia; 98% in the experiment with RPMI-8226 leukemia; 96% with OVCAR-8 ovarian; 111% in the experiment on OVCAR-5 ovarian; 106% with OVCAR-4 ovarian; 91.3% in the experiment with SK-OV-3 ovarian. Besides, the growth in the experiment on IGROV1 ovarian was 116%; with OVCAR-3 ovarian, 99.9%; in the experiment on HS 578T breast, 111%; in the experiment with NCI/ADR-RES ovarian, 96.4%; in the experiment with T-47D breast, 75.7%; with BT-549 breast, 91.3%. Also, the growth with MDA-MB-435 melanoma was 97%; in the experiment with SW-620 colon, 99.9%; in the experiment on MCF7 breast it was 91.1%; with HCT-116 colon, 96.7%; in the experiment with HCC-2998 colon it was 104%; in the experiment with KM12 colon it was 107%. Also, the growth with MDA-MB-468 breast was 72%.

For the compound `CN1C(=O)/C(=C\C(=O)c2cc3ccccc3oc2=O)c2ccccc21`, the growth with SR leukemia was 38%; in the experiment with RPMI-8226 leukemia, 62.3%; in the experiment with OVCAR-8 ovarian it was 47.3%; in the experiment with OVCAR-5 ovarian, 84.3%; in the experiment on OVCAR-4 ovarian it was 74.8%; in the experiment on SK-OV-3 ovarian it was 80.8%. The growth in the experiment on IGROV1 ovarian is 82.3%; in the experiment on OVCAR-3 ovarian, 51.8%; in the experiment on HS 578T breast it was 57.3%; in the experiment on NCI/ADR-RES ovarian, 53.3%; with T-47D breast, 67.4%; in the experiment on BT-549 breast, 27.8%. Besides, the growth is 85.4% in the experiment with MDA-MB-435 melanoma; 27.1% in the experiment with SW-620 colon; 46.5% in the experiment with MCF7 breast; 52.6% in the experiment with HCT-116 colon; 74.2% in the experiment on HCC-2998 colon; 85.1% with KM12 colon. Also, the growth in the experiment on MDA-MB-468 breast is 28.8%.

Regarding `COc1cc2cc(C(=O)N3C[C@@H](CCl)c4c3cc(OC(=O)N(CCC(=O)N3CCN(C)CC3)C3CCCCC3)c3ccccc43)[nH]c2c(OC)c1OC`, the growth with SR leukemia was -38.8% (active); in the experiment on RPMI-8226 leukemia, -30.3% (active); with OVCAR-8 ovarian, -48.3% (active); in the experiment with OVCAR-5 ovarian, -59.1% (active); with OVCAR-4 ovarian it was -83.5% (active); with SK-OV-3 ovarian, -57.7% (active). For the same compound, the growth in the experiment on IGROV1 ovarian is -59.2% (active); in the experiment on OVCAR-3 ovarian, -65.3% (active); in the experiment with HS 578T breast, -34% (active); with NCI/ADR-RES ovarian it was -62.1% (active); with T-47D breast, -43.1% (active); in the experiment with BT-549 breast, -94.4% (active). Besides, the growth in the experiment with MDA-MB-435 melanoma was -90.8% (active); in the experiment on SW-620 colon, -55% (active); in the experiment with MCF7 breast, -59.6% (active); with HCT-116 colon it was -88.1% (active); in the experiment with HCC-2998 colon, -91% (active); in the experiment with KM12 colon, -39.1% (active). In addition, the growth with MDA-MB-468 breast is -91.8% (active).

On to `CC(C)(C)c1cc(-c2cc(-c3ccccc3)[nH]c(=O)c2C#N)cc(C(C)(C)C)c1`, for which the growth was 43.4% in the experiment on SR leukemia; 66.9% with RPMI-8226 leukemia; 7.14% (active) in the experiment with OVCAR-8 ovarian; 45.9% in the experiment on OVCAR-5 ovarian; 5.22% (active) in the experiment on OVCAR-4 ovarian; 43.7% with SK-OV-3 ovarian. Besides, the growth is 35.1% in the experiment with IGROV1 ovarian; 27.1% in the experiment on OVCAR-3 ovarian; -3.49% (active) with HS 578T breast; 25.9% in the experiment with NCI/ADR-RES ovarian; 36.4% in the experiment on T-47D breast; -3.78% (active) with BT-549 breast. For the same compound, the growth in the experiment with MDA-MB-435 melanoma is 56.9%; in the experiment with SW-620 colon, 66.1%; in the experiment with MCF7 breast, 71.8%; in the experiment on HCT-116 colon it was -35% (active); in the experiment with HCC-2998 colon, 59.8%; with KM12 colon, 81.3%. For the same compound, the growth in the experiment with MDA-MB-468 breast is 37.8%.

On to `CCC(=O)c1cc(C(=O)OC)c2ccc3c4ccccc4ccc3n12`, for which the growth in the experiment with SR leukemia was 68.3%; in the experiment with RPMI-8226 leukemia it was 84.9%; with OVCAR-8 ovarian, 71.5%; in the experiment with OVCAR-5 ovarian, 73.8%; in the experiment with OVCAR-4 ovarian, 1.22% (active); in the experiment on SK-OV-3 ovarian, 122%. Moreover, the growth with IGROV1 ovarian is 70.2%; with OVCAR-3 ovarian, 67.5%; with HS 578T breast, 63.3%; with NCI/ADR-RES ovarian, 76.6%; with T-47D breast it was 75.8%; in the experiment on BT-549 breast, 112%. Further, the growth was 93.6% in the experiment with MDA-MB-435 melanoma; 84.4% in the experiment with SW-620 colon; 80.5% in the experiment on MCF7 breast; 35% in the experiment on HCT-116 colon; 99.8% in the experiment with HCC-2998 colon; 84.7% with KM12 colon. For the same compound, the growth with MDA-MB-468 breast was 83.6%.
